Results published in PubChem BioAssay AID463212 (Sanford-Burnham Center for Chemical Genomics, 2010).
The campaign covered roughly 330,000 compounds. About 4,400 (1.3%) were called active. This is one part of a sample in which actives are shown more often than they occur.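 The calls were made as follows: active = growth inhibition of the mutant yeast at or above 50%; inactive = the rest.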

Assay: growth inhibition of tim23-1 ts yeast – luminescence, uHTS, primary screen (AID 463212);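 also: temperature-sensitive mutant grown at 25 °C; plate controls were DMSO-treated mutant yeast for no effect and medium wells lacking yeast for full effect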
Settings: S. cerevisiae tim23-1 growth, BacTiter-Glo luminescence, 24 h; at 20 µM; stronger effect = higher value

inhibition, inactive:
CNC(=O)c1nnc(Cc2ccc(Cl)cc2)o1 13.1%, CCc1ccc(NC(=O)NC(C)c2ccc3c(c2)OCO3)cc1 (stereo unspecified) 22.5%, O=C(COC(=O)c1ccccc1)c1ccc2c(c1)OCCO2 16.5%, CCCCNC(=O)CCn1c(=O)c2ccccc2n(Cc2cc(C)ccc2C)c1=O -7.13%, Cc1ccc(C(C(=O)NCC2CCCO2)N(C(=O)c2snc(C(N)=O)c2N)c2ccc(C(C)C)cc2)o1 (stereo unspecified) 32.2%, O=C1CCC[C@@H]2CC(N3CCCCC3)C[C@@H]3CCN1[C@H]23 (stereo partly specified) 29.3%, COC(=O)c1sccc1NN1C(=O)c2ccccc2C1=O 13.6%, Cc1ccc(S(=O)(=O)N2CCC(C(=O)OCC(=O)N3CC(=O)Nc4ccccc43)CC2)cc1 14.9%, Cc1ccc(-c2cc(C(=O)N3CCc4ccccc4C3)no2)cc1 15.5%, O=C(CCS(=O)(=O)Cc1ccccc1F)NCCCN1CCCCC1 -8.7%, O=C(N[C@H]1C/C=C\C(c2ccc(F)cc2)N(Cc2ccccc2)C(=O)C1)OCC1c2ccccc2-c2ccccc21 (stereo partly specified) 38.6%, CCCOc1ccc(/C(O)=C2/C(=O)C(=O)N(CCN(C)C)C2c2ccc(OC)c(OC)c2)cc1 (stereo unspecified) 3.19%, COc1ccc(OCC(=O)Nc2ccc(NC(=O)c3ccco3)c(C)c2)cc1 16.1%, Cc1occc1C(=O)N/N=C/c1ccc(-c2cccc([N+](=O)[O-])c2)o1 26%, CC1CCCCC1NC(=O)C1CCCN1S(=O)(=O)c1cccc2nsnc12 (stereo unspecified) 6.89%, O=C(/C=C/c1ccc(Cl)cc1Cl)c1cccnc1 31.1%, COc1ccc(Nc2nc(N)nc(CSC(=S)N3CCC(C)CC3)n2)cc1 50%, NC(=O)C1CCN(C(=O)c2cn(-c3ccccc3)nc2-c2cccnc2)CC1 -6.01%, CCOC(=O)C1=C(C)N(C[C@@H]2CC[C@@H](Cc3ccc(-c4ccccc4)cc3)O2)C(=O)NC1c1ccc([N+](=O)[O-])cc1 (stereo partly specified) 34.6%, CCSc1ncnc2c(C#N)c3n(c12)CCCCC3 32.7%, NC(=NC(=O)c1ccccc1)C1=C(O)CCC1=O 15.3%, CCN(CC(=O)Nc1ccc(OC)cc1)C(=O)c1ccc(=O)n(Cc2ccccc2)n1 7.12%, CCOC(=O)C1CCN(C(=O)c2cccc(S(=O)(=O)N(CC)c3ccccc3)c2)CC1 14.3%, CN(Cc1ccccc1)C(=O)COC(=O)c1ccccc1Nc1ccccc1 42%, CC(C)=CCC/C(C)=C/C(=O)O 8.44%, COC(=O)c1ccc(/C=C2/C(=O)Oc3ccccc32)cc1 34.3%, CCCc1cc(=O)[nH]c(SCC(=O)OCc2ccccc2)n1 6.03%, Cc1ccccc1N1CC(C(=O)Nc2ccc3c(c2)OCO3)CC1=O (stereo unspecified) 2.96%, CC(OC(=O)CCCc1c[nH]c2ccccc12)C(=O)Nc1ccc(S(N)(=O)=O)cc1 (stereo unspecified) 11.1%, O=C(CN1CCC(NC(=O)C2CC2)CC1)Nc1ccccc1[N+](=O)[O-] 8.81%, COC(=O)c1ccc(CNC(=O)c2ccc(S(=O)(=O)N3CCCCCC3)cc2)cc1 15.9%, O=C(Nc1ccccc1N1CCOCC1)c1ccncc1 -8.11%, CCOCCCNC(=O)Cc1cc(=O)[nH]c(=O)[nH]1 -8.09%, O=C(/C=C/c1ccccc1)N/C(=C/c1ccccc1)C(=O)Nc1ccccc1O 19.1%, COc1cc(NS(=O)(=O)c2ccc3ccccc3c2)c2ncccc2c1 26.4%, O=C(Nc1nnc(C2CC2)s1)C1=NN(C2CCS(=O)(=O)C2)C(=O)CC1 (stereo unspecified) 9.54%, COc1cccc(NC(=O)CN(C)C(=O)CSCc2nc3scc(-c4cccs4)c3c(=O)[nH]2)c1 4.94%, NS(=O)(=O)c1ccc(NC(=S)NC(=O)c2cccc(Br)c2)cc1 28.3%, CC(=O)N/C(=C/c1ccc(OC(F)F)cc1)C(=O)O 0.72%, CC(C)(C)c1ccc(CN2C(=O)c3ccccc3S2(=O)=O)cc1 22.3%, COc1ccc(C(c2nnnn2C2CCCCC2)N2CCN(c3ccccc3F)CC2)cc1 (stereo unspecified) 14.3%, CSc1nccc(NC(=O)c2ccc(C(C)(C)C)cc2)n1 42.9%, COCCCNC(=O)C1CCN(c2ccc(N3CCOCC3)nn2)CC1 16.9%, Cc1cccc(NC(=O)c2ccc3ccccc3n2)n1 26.7%, CC(C)CNC(=O)CC(c1ccccc1)c1c(O)ccc2ccccc12 (stereo unspecified) 11.2%, COc1ccc(CNc2ncnc3ccccc23)cc1 -0.028%, COc1cc(/C=C/C(=O)OCC(=O)NCCCc2ccccc2)ccc1O 16.5%, CCOc1ccc(S(=O)(=O)NCCCn2ccnc2)cc1NC(C)=O -2.51%, Cc1ccsc1C(=O)NNC(=O)COc1ccc(Br)cc1 -6.92%, COCCNc1ccc(-c2n[nH]c(=O)c3ccccc23)cc1[N+](=O)[O-] 1.96%, COCCOC(=O)C1=C(C)N=c2s/c(=C\c3cccs3)c(=O)n2C1c1cccs1 (stereo unspecified) -11.4%, O=C(COc1ccc(F)cc1Br)NCC1COc2ccccc2O1 (stereo unspecified) 25%, CC(C)(C)NC(=O)CN1CCC(NC(=O)C23CC4CC(CC(C4)C2)C3)CC1 18%, CC(=O)NC(=S)Nc1ccc(NC(=O)c2cccnc2)cc1 16.1%, CCOC(=O)Cc1ncccc1C(=O)Nc1ccc(OC)cc1 -4.31%, Cc1cccc(N(C)C(=O)c2cc3c(=O)[nH]c4ccc(C)cc4c3s2)c1 6.52%, COc1ccc2c(c1)cc1n2CCN=C1NN 45.5%, O=C1Cc2ccccc2Sc2ccc(Cl)cc21 28.6%, Cc1cc(C)nc(SCC(=O)N(C)C)n1 3.33%, COc1ccc2nc(NC(=O)[C@@H]3CCCN3C(=O)c3cccs3)sc2c1 25.9%, Cc1ccc(CNC(=O)c2cccnc2Cl)cc1 -14.6%, O=C(Nc1ccccc1F)c1ccccc1-c1ccc(C(F)(F)F)cc1 16%, CNS(=O)(=O)c1cnccc1N1CCN(c2cccc(C)c2)CC1 0.287%, CC(=O)Nc1cccc(Nc2nc(-c3cccs3)nc3ccccc23)c1 39.4%, CCc1ccc(Nc2n[n+](-c3ccccc3)c(-c3cccc(Cl)c3Cl)s2)cc1 36.3%, COc1ccc(CNC(=O)c2cc(=O)c3c(C)cc(C)cc3o2)cc1 28.5%, CC(=NCc1ccco1)c1c(C(F)(F)F)[nH]n(-c2nc3ccccc3s2)c1=O 22.4%, CCOC(=O)c1c(N)nn(C(=O)c2ccccc2)c1-c1ccccc1 27%, Cc1cccc(-c2nnc(SCC(=O)O)n2Cc2ccccc2)c1 1.27%, Oc1c(Cl)cc(Cl)cc1/C=N/c1ncn[nH]1 31.4%, Nc1nonc1-n1nnc(C(=O)N/N=C/c2c[nH]c3ccccc23)c1-c1ccccc1 14.8%, CCOc1ccc(C(CC(=O)O)NC(=O)Cc2ccccc2)cc1OC (stereo unspecified) -3.51%, Cc1cc(OC(=O)c2c(Cl)cccc2Cl)nc(C)n1 23.1%

inhibition, active:
COc1cc(/C=C(\C#N)c2nc3ccccc3[nH]2)ccc1O 56.4%, O=c1c(-c2ccc3c(c2)OCCO3)c(C(F)(F)F)oc2cc(O)cc(O)c12 58.2%, CC(=NCc1ccc2c(c1)OCO2)C1=C(O)c2ccccc2C1=O 51.6%, Oc1c(Cl)cc(Cl)c(Cl)c1Cc1c(O)c(Cl)cc(Cl)c1Cl 94.9%, Oc1c(CN2CCN(c3ccc(F)cc3)CC2)cc(Cl)c2cccnc12 54.1%, O=C1c2ccccc2S(=O)(=O)N1CC(O)Cn1c2ccccc2c2ccccc21 (stereo unspecified) 84.5%, COc1ccc(C(=O)Nc2ccccc2C(=O)N/N=C/c2ccccc2OC)cc1 78.3%, Cc1cc(Nc2ccc(Br)cc2)nc2ccccc12 55.5%, N/C(=N\OC(=O)CC1CCCCC1)c1ccccc1 56.4%, Cc1ccc2nc(Nc3ccccc3)cc(C)c2c1 57.6%, CCN1C(=O)/C(=C2\SC(N3CCCCC3)=NC2=O)c2ccccc21 54.8%, O=C(Oc1ccc([N+](=O)[O-])cc1)c1ccc2ccccc2n1 69.8%, O=[N+]([O-])c1ccc2c(c1)Nc1nc3ccccc3nc1N2 59.9%, COc1cc([N+](=O)[O-])ccc1NC(=O)COC(=O)CCOc1ccc(C)cc1 73.7%, CC(C)NC(=O)/C(C#N)=C\c1ccc(N(C)C)c(Br)c1 61%, COc1ccc(/C(N)=N/OC(=O)CCCc2ccccc2)cc1 71.1%, COc1cc(NC(=O)c2cccs2)ccc1NC(=O)c1ccccc1Cl 55.3%, CNC(=O)/C(C#N)=C/c1c(F)cccc1Cl 75.8%
